# According to PubChem BioAssay:
# The source made the active and inactive calls.
# Legend:
# [1] = test system: Noggin (protein binding on small-molecule microarray); experiment: small molecules binding Noggin protein – biochemical, 635/667 nm fluorescence, primary screen (AID 1095); conditions: 635 nm fluorescence, higher = more signal;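 also: score merges 667 nm feature fluorescence with signal to noise over triplicate slides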
# [2] = target: Neurogenic locus notch homolog protein 3 (Homo sapiens) (UniProt Q9UM47); experiment: small molecules binding NOTCH3 protein – biochemical, 635/667 nm fluorescence, primary screen (AID 1096); conditions: small-molecule microarray, 635 nm fluorescence, higher = more signal
# [3] = probe aEGFR binding to arrayed compounds – biochemical, biotinylated probe, 635/667 nm fluorescence, primary screen (AID 1097); conditions: small-molecule microarray, higher = more signal;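 also: probe is a biotinylated anti-EGFR antibody binding compounds printed on slides; score combines fluorescence near 667 nm and signal to noise of each spot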
# [4] = test system: Plasmodium falciparum Sir2 (PF13_0152, Sir2A); experiment: Plasmodium falciparum Sir2A binding compounds – biochemical, small-molecule microarray, 635 nm fluorescence, primary screen (AID 1098); conditions: fluorescence 635 nm, higher = more signal;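 also: score merges spot fluorescence intensity with its signal-to-noise ratio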
# [5] = probe aDKK1 binding to arrayed compounds – biochemical, biotinylated probe, 635/667 nm fluorescence, primary screen (AID 1099); conditions: small-molecule microarray, higher = more signal;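 also: score merges 667nm spot fluorescence with signal to noise across triplicate slides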
# [6] = probe aCHRDL2 binding to arrayed compounds – biochemical, biotinylated probe, 635/667 nm fluorescence, primary screen (AID 1100); conditions: small-molecule microarray, higher = more signal
# [7] = change in splice reporter luminescence, either direction, cell-based, HEK293, spliceosome inhibition project, primary screen (AID 1101); conditions: HEK293 splicing luciferase reporter, 24 h, higher = more signal, called active from +8 up or from −8 down;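 also: HEK293 cells carrying a splicing-competent luciferase reporter gene; test concentration not given here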
# [8] = target: Fibroblast growth factor 10 (Homo sapiens) (UniProt O15520); experiment: compounds binding fibroblast growth factor 10 – biochemical, small-molecule microarray, 635 nm fluorescence, primary screen (AID 1102); conditions: FGF10 binding, fluorescence 635 nm, higher = more signal
# [9] = test system: glycogen synthase kinase-3 (GSK3A per assay name; protocol says GSK3B); experiment: compounds binding glycogen synthase kinase-3 – biochemical, small-molecule microarray, 635 nm fluorescence, GSK3A, primary screen (AID 1103); conditions: fluorescence 635 nm, higher = more signal; also: the record names both GSK3A and GSK3B
# [10] = target: Epidermal growth factor receptor (Homo sapiens) (UniProt P00533); experiment: compounds binding epidermal growth factor receptor – biochemical, small-molecule microarray, 635 nm fluorescence, primary screen (AID 1104); conditions: EGFR binding, higher = more signal;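 also: score merges 667 nm emission intensity with spot signal to noise over triplicate slides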
# [11] = target: Follistatin-related protein 3 (Homo sapiens) (UniProt O95633); experiment: compounds binding follistatin-related protein 3 – biochemical, small-molecule microarray, 635 nm fluorescence, primary screen (AID 1105); conditions: FSTL3 binding, higher = more signal;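 also: score merges emission near 667 nm and signal to noise per printed spot across three slides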
# [12] = target: Dickkopf-related protein 1 (Homo sapiens) (UniProt O94907); experiment: small molecules binding DKK1 protein – biochemical, small-molecule microarray, 635 nm fluorescence scan, primary screen (AID 1106); conditions: higher = more signal;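 also: score merges emission near 667 nm with signal to noise over three replicate slides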
# [13] = test system: Inhibin beta A chain (activin A); experiment: small molecules binding activin A – biochemical, small-molecule microarray, 635 nm fluorescence scan, primary screen (AID 1107); conditions: INHBA, higher = more signal;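 also: mouse activin A protein probed at 4.33 µg/mL on printed slides; score merges bound-protein fluorescence near 667 nm with spot signal-to-noise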
# [14] = test system: Human papillomavirus type 1a protein E7 (residues 44-93); experiment: small molecules binding HPV E7 44-93 – biochemical, small-molecule microarray, residues 44-93, 635 nm fluorescence, primary screen (AID 1108); conditions: fluorescence 635 nm, higher = more signal;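 also: E7 fragment applied at 1 µg/mL in TBST for 1 h at 4 C; score combines spot fluorescence with its signal to noise ratio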
# [15] = hepatitis C replication reporter changes, two-sided – Huh7 cells, luciferase reporter, HCV replication inhibitor project, primary screen (AID 1109); conditions: Huh7 HCV replicon luciferase reporter, 48 h; higher = more signal;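 also: huh7 hepatoma cells harbouring a luciferase neomycin HCV replicon reporter; luciferase luminescence as measure of HCV replicon replication; test concentration not given here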
# [16] = target: Left-right determination factor 2 (Homo sapiens) (UniProt O00292); experiment: small molecules binding LEFTY2 protein – biochemical, small-molecule microarray, 635 nm fluorescence scan, primary screen (AID 1110); conditions: higher = more signal
# [17] = target: Calmodulin-1 (Homo sapiens) (UniProt P0DP23); experiment: small molecules binding calmodulin-1 with EGTA – biochemical, small-molecule microarray, Cy5-labelled CALM1, profiling panel (AID 1111); conditions: Cy5-CALM1 binding fluorescence, higher = more signal;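 also: labelled calmodulin applied in Tris saline Tween buffer holding calcium plus EGTA and DTT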
# [18] = target: Calmodulin-1 (Homo sapiens) (UniProt P0DP23); experiment: small molecules binding Ca-loaded calmodulin-1 – biochemical, small-molecule microarray, Cy5-labelled CALM1, plus calcium, artefact control for SMM control-protein annotation, profiling panel (AID 1112); conditions: Cy5-CALM1 binding fluorescence, higher = more signal;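 also: score merges spot fluorescence with signal to noise from triplicate slides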
# [19] = probe aWnt5a binding to arrayed compounds – biochemical, biotinylated probe, 635/667 nm fluorescence, primary screen (AID 1113); conditions: small-molecule microarray, higher = more signal;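 also: score merges 667 nm fluorescence intensity with signal-to-noise per printed feature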
# [20] = probe aShh binding to arrayed compounds – biochemical, biotinylated probe, 635/667 nm fluorescence, primary screen (AID 1114); conditions: small-molecule microarray, higher = more signal;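 also: probe is biotin-labelled aShh protein from a stem cell growth factor screen; measures binding of labelled protein to compounds printed on the slide; score merges feature fluorescence at 667 nm with signal-to-noise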
# Epidermal growth factor receptor (Homo sapiens), sequence (P00533 whole entry, looked up): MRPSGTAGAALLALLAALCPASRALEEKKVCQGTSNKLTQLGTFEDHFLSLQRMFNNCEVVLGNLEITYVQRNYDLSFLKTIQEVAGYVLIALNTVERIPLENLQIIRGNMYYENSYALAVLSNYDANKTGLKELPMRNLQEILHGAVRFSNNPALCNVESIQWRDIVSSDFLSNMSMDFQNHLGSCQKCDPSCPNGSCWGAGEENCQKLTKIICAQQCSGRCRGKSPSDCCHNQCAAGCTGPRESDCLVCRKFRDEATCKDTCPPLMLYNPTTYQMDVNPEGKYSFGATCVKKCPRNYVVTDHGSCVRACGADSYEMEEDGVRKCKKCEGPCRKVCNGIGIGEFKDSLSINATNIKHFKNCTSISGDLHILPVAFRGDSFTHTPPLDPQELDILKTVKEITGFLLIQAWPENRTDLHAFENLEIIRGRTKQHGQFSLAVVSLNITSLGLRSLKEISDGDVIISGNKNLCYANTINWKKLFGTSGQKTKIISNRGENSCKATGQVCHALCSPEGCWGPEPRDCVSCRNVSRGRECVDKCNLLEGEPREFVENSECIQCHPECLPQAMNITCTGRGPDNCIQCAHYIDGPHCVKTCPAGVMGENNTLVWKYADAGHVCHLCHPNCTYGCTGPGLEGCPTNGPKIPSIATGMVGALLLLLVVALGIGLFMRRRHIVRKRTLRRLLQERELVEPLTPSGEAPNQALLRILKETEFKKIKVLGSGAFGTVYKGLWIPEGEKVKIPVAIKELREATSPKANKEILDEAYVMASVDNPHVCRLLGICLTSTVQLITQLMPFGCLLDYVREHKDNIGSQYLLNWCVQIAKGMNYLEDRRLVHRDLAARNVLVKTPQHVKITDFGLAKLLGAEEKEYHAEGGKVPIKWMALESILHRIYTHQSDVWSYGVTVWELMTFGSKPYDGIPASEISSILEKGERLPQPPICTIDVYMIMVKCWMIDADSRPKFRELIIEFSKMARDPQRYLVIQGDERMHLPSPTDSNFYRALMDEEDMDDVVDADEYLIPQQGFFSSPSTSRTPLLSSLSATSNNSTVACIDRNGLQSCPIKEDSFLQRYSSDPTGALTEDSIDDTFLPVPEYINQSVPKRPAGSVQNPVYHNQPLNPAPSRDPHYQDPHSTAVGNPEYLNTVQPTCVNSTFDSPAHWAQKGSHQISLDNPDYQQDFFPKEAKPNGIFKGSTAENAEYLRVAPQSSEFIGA
# Follistatin-related protein 3 (Homo sapiens), sequence (O95633 whole entry, looked up): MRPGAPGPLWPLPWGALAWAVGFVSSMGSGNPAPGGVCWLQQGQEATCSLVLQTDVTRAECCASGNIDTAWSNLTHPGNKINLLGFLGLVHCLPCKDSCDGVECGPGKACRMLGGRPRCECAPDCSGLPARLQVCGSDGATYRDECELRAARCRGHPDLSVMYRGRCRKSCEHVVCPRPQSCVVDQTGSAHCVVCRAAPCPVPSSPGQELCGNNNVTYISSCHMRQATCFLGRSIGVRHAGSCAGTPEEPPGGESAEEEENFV
# Neurogenic locus notch homolog protein 3 (Homo sapiens), sequence (Q9UM47 whole entry, looked up): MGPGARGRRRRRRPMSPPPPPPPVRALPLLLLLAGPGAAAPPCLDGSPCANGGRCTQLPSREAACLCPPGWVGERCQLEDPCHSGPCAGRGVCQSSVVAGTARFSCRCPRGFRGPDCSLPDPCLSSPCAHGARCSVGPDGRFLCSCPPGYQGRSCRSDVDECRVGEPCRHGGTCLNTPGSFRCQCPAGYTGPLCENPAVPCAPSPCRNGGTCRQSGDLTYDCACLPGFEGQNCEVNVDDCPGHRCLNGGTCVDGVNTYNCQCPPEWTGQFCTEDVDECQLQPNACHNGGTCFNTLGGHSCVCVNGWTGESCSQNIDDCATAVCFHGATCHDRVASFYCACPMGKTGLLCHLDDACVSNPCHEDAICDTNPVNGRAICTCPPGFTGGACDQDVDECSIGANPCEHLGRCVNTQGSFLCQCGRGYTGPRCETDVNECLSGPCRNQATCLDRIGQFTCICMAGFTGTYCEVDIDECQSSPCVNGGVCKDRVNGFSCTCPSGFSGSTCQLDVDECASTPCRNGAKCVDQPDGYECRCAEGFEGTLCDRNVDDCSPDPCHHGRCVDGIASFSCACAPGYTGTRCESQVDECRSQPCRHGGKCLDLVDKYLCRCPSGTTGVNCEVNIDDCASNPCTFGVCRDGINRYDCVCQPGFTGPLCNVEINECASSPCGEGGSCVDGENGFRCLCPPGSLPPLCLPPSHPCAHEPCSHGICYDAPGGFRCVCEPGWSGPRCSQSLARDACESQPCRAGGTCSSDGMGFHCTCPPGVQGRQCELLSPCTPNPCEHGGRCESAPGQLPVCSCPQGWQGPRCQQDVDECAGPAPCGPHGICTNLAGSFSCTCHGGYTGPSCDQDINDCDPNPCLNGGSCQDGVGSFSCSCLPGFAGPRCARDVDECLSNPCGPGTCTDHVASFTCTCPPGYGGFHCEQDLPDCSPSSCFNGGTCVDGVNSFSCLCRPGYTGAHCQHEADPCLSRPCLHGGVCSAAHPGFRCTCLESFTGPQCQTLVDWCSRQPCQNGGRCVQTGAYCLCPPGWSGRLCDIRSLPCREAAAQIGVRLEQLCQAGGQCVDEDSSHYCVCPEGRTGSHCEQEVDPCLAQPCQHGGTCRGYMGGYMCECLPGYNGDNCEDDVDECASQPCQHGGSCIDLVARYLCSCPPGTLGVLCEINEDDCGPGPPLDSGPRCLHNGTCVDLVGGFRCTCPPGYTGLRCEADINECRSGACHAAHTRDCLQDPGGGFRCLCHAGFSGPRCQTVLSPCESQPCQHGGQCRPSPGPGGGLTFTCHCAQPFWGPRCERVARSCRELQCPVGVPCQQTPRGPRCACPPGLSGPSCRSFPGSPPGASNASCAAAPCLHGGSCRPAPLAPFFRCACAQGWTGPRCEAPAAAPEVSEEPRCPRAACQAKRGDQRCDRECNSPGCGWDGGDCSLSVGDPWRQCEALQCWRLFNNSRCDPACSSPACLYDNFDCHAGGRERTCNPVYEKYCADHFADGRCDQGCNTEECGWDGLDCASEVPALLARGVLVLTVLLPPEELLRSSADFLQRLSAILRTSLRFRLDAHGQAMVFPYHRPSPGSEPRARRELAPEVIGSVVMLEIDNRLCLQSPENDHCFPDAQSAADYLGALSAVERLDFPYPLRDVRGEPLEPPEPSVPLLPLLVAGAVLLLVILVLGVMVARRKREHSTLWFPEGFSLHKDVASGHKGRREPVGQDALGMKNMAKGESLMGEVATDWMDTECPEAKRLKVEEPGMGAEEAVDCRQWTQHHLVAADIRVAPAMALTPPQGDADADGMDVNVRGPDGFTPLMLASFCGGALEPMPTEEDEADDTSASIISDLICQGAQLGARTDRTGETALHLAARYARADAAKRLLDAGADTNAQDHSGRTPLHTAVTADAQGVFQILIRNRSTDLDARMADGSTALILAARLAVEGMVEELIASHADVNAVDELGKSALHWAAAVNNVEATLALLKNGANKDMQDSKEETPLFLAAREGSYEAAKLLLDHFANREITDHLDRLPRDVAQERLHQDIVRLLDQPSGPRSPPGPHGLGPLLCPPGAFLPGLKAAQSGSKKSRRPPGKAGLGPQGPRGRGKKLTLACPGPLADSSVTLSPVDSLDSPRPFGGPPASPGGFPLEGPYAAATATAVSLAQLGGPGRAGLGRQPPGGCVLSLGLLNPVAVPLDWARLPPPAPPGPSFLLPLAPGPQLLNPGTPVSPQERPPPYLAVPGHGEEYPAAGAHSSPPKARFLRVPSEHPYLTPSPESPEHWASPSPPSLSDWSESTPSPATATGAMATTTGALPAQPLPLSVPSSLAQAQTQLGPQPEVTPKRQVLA
# Left-right determination factor 2 (Homo sapiens), sequence (O00292 whole entry, looked up): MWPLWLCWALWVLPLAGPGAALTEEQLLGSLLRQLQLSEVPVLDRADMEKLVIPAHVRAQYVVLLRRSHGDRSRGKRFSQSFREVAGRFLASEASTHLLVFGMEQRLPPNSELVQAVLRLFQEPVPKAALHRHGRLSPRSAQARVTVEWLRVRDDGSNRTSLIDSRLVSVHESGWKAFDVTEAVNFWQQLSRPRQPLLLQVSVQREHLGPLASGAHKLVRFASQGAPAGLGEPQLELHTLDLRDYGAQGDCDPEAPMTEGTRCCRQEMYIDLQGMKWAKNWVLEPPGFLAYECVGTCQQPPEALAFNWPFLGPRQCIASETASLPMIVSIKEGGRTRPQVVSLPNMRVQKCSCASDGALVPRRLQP
# Fibroblast growth factor 10 (Homo sapiens), sequence (O15520 whole entry, looked up): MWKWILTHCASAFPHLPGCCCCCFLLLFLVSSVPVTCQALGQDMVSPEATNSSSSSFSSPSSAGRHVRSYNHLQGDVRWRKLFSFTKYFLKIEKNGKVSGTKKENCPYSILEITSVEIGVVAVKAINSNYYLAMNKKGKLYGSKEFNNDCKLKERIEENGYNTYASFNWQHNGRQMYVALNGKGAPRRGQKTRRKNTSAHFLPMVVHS
# Dickkopf-related protein 1 (Homo sapiens), sequence (O94907 whole entry, looked up): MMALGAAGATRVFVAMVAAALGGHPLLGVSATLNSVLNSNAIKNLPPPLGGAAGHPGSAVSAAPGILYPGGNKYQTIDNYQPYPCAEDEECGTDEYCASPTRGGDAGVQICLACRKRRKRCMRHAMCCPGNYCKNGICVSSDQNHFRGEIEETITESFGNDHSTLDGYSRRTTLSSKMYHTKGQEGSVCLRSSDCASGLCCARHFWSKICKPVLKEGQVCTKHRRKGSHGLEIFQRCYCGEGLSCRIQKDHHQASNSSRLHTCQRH
SMILES,composite z-score [1],composite z-score [2],composite z-score [3],composite z-score [4],composite z-score [5],composite z-score [6],z-score [7],composite z-score [8],composite z-score [9],composite z-score [10],composite z-score [11],composite z-score [12],composite z-score [13],composite z-score [14],z-score [15],composite z-score [16],composite z-score [17],composite z-score [18],composite z-score [19],composite z-score [20]
C=C(COC)C(=O)CC[C@@H](OC(=O)c1ccccc1-c1ccccc1C(=O)O)c1cccc(OCCO)c1,0.518,-0.338,-0.173,0.147,-0.0386,0.0203,0.306 (inactive),0.552,-0.116,-0.837,-0.0053,-0.0221,1.19,-1.75,-0.54,0.0941,-1.17,-1.09,-0.096,-0.153
COc1c(C)cc(-c2cc3c(c(CCc4ccccc4)n2)[Si](C(C)C)(C(C)C)OC3)cc1C,0.288,0.34,0.0068,-0.615,0.335,0.156,-1.28 (inactive),0.513,0.723,0.927,0.567,0.162,0.474,0.804,0.336,0.474,-0.354,-0.381,-0.152,-0.131
COc1ccc([Si](C)(C)[C@@H]2[C@@H](CC(=O)N3CCC[C@H]3CO)O[C@]3(C(=O)N(Cc4ccc(I)cc4)c4ccccc43)[C@H]2C)cc1,0.982,1.13,0.0152,0.648,-0.0319,0.0052,-1.62 (inactive),0.637,1.29,0.743,1.23,1.13,0.752,0.152,-2.22,0.46,1.51,1.15,-0.165,0.0611
CC(C)C(CO)N1C(=O)[C@@H]2C3C(=O)OCCC/C=C\[C@H]3OC23C=CCN(C(C)C)C(=O)[C@@H]13 (stereo not given in full),-0.868,-0.134,-0.188,1.86,-0.191,0.481,-0.895 (inactive),-0.547,-0.875,-1.2,-0.826,-0.868,0.968,-0.359,-0.069,-0.73,-0.467,-0.14,-0.221,-0.0035
C[N+](C)(C)CCCC[C@@H]1NC(=O)[C@@H]2C[C@H](C(=O)NCCCCCNC(=O)CS)[C@H](c3ccc(O)cc3)N2C1=O,1.39,0.322,-0.149,1.3,-0.0611,0.346,4.12 (inactive),0.0481,-0.638,-0.849,0.0788,0.171,0.57,-0.643,-0.0298,-0.739,0.21,0.669,-0.191,0.138
[N-]=[N+]=NCc1ccccc1C[C@@]1(C(=O)O)N=C(c2ccc(OCCCO)cc2)O[C@@H]1c1ccccc1,-0.811,-0.364,-0.221,1.31,0.884,1.24,-0.618 (inactive),-0.0995,-0.374,-0.906,-0.879,-1.09,0.738,0.566,-0.616,-0.404,2.13,1.36,-0.0799,0.0469
CC(=O)OC(C/C=C\B1OC(C)(C)C(C)(C)O1)c1ccccc1 (stereo not given),-0.502,-0.761,-0.268,-0.552,-0.264,0.281,-2.42 (inactive),-0.704,-0.138,0.247,0.173,0.0618,1.38,-0.328,0.386,0.149,-1.33,-0.664,-0.152,-0.0813
C=CCC(OC(C)=O)[C@@H]1[C@@H](N(Cc2ccc(-c3cccc(C(F)(F)F)c3)o2)C(=O)c2ccc(-c3ccccc3)cc2)c2cc(OCCCO)ccc2N1C(=O)Cc1ccc(OC)cc1 (stereo not given in full),-0.475,-1.16,-0.191,-0.0081,0.109,0.796,-1.07 (inactive),-0.0385,-0.661,-0.574,-0.201,-0.361,1.44,-0.0271,-0.169,-0.236,-1.05,0.897,-0.104,-0.0931
CCOC(=O)C[C@H]1[C@H](OC(=O)c2ccc(-c3ccccc3)cc2)[C@@H](NC(=O)c2ccccc2)c2cc(OCCCO)ccc2N1C(=O)c1ccccc1,-0.0461,0.526,-0.019,0.204,0.462,0.47,-2.01 (inactive),0.767,0.66,-0.0664,0.235,-0.188,-0.649,1.11,-1.58,0.394,2.04,1.2,-0.0718,0.275
CN1C=C(C(=O)OCCS(C)(=O)=O)C(C(=O)OCCS(C)(=O)=O)=CC(CCCO)=CC1c1cccs1 (stereo not given),0.774,0.774,-0.0659,-0.122,-0.18,-0.707,-0.601 (inactive),0.395,0.891,0.56,0.663,0.537,-0.558,0.358,-0.911,0.716,-0.524,-0.676,-0.0161,-0.0011
COC(=O)C(CC#Cc1ccc2c(c1)[C@]1(C(=O)N2)[C@H](C(=O)O)[C@H]2C(=O)O[C@H](c3ccccc3)[C@H](c3ccccc3)N2[C@@H]1c1ccc(OCCO)cc1)C(=O)OC,0.245,0.983,-0.0728,1.53,0.393,0.799,-1.31 (inactive),1.15,0.987,-0.199,0.0514,-0.611,0.117,0.738,-0.555,0.155,2.16,0.717,-0.0229,0.166
CC(C)C[C@@H]1NC(=O)[C@@]23C(=O)N[C@@H](Cc4ccccc4)C2[C@H](C)[C@@]2(C)O[C@H]2C3/C=C/CC/C=C/CNC(=O)[C@@H](C)NC1=O (stereo not given in full),1.28,0.71,-0.162,0.624,-0.246,-0.722,-0.585 (inactive),1.39,0.374,0.732,1.07,0.81,1.29,-0.211,0.42,0.575,-0.643,-1.39,-0.154,-0.229
CCCCCCC#C[Si](O[C@H](c1ccccc1)c1cn(Cc2ccccc2)nn1)(C(C)C)C(C)C,0.977,0.6,0.0334,-0.068,-0.0783,-0.14,-1.51 (inactive),0.232,0.305,0.302,0.388,0.279,0.403,0.382,-1.93,0.367,-0.0092,0.716,-0.151,-0.108
O=C(O)[C@H]1C[C@H]2C(=O)N[C@@H](Cc3ccccc3)C(=O)N2[C@H]1c1ccc(O)cc1,0.108,0.321,0.064,1.56,0.844,0.913,-0.282 (inactive),-0.349,0.661,-0.502,-0.192,-0.0944,0.945,-0.067,-0.262,-0.307,-0.195,0.504,-0.0678,-0.0783
CC(C)CCC[C@@H](C)[C@H]1CC[C@@]2(C)C3=C(CC[C@]12C)[C@@]1(C)CC[C@H](OC(=O)CCl)C(C)(C)C1CC3 (stereo not given in full),0.44,0.847,0.0143,0.346,-0.0827,-0.49,0.0767 (inactive),0.471,0.684,0.372,0.675,0.604,0.0773,0.637,-0.143,0.448,-0.0581,-0.552,0.0115,-0.424
COCCOC(=O)N1C(=O)[C@@]2(c3cc(C#CC4(O)CCCCCC4)ccc31)[C@H](c1ccc(O)cc1)N1[C@H](c3ccccc3)[C@H](c3ccccc3)OC(=O)[C@H]1[C@@H]2C(N)=O,0.0282,0.928,-0.0924,0.98,0.106,0.375,-0.652 (inactive),0.744,0.0417,0.0818,0.585,0.577,0.311,1.06,-0.0511,-0.0539,2.23,0.0903,0.0719,-0.223
